Rows were chosen to be rich in hits. Some 5.7% of all compounds tested hit in one or more screens of this group.
KB-3-1 cytotox: kills parental KB-3-1 adenocarcinoma cells; KB-3-1 viability, CellTiter-Glo ATP luminescence, 72 h; Potency, µM (series often up to 46.1 µM), hits mostly cytotoxic; hit rate 1.4% among 400,000; AID 1347075; also: potency is read from the fitted curve at half-maximal effect; nearly all actives have a fitted effect of over 60% in size
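Luminescent ATP read-out (CellTiter-Glo) measures survival of drug-naive KB-3-1 cells after 72 h compound exposure at 37 °C. Titration series was screened from lowest to highest concentration, with DMSO vehicle plates as background controls.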
A549 viability: kills or reduces viability of A549 cells in Nrf2 counter-screen. A549 ARE-Fluc cells, CellTiter-Fluor viability, 18-24 h. Potency, µM (top dose mostly 46 µM), inactives show top-dose activity change, negative = cytotoxicity, usual class: inhibitors. hit rate 0.16% among 390,000; also: potency is read from the fitted curve at half-maximal effect
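A549 ARE-Fluc cells in 5% FBS OPTI-MEM, 5000 cells/well, rested 2 h then exposed to compounds in concentration-response for 18-24 h at 37 °C. Viability by CellTiter-Fluor fluorescence (Ex 405/Em 525) after 30 min; luciferase luminescence (BugLite, 15 min, RT) read afterwards.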
Giardia killer: Giardia lamblia killing. activity change, % at 7.66 µM, hits read low. hit rate 0.15% among 340,000. Giardia lamblia trophozoite viability. AID 540267; in the data active = activity change below about -80%; inconclusive = between about -30% and that limit;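 also: parasites exposed to compound for two days anaerobically before the ATP read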
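Viability, read as ATP luminescence: trophozoites at 100 cells/well, compound added, 48 hrs anaerobic at 37 deg C, then 15-30 min room-temperature development before reading.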
KB-V1 cytotox: kills drug-selected multidrug resistant KB-V1 cells; KB-V1 MDR cells viability, CellTiter-Glo, 72 h; Potency, µM (titrated, usually from 46.1 µM), hits mostly cytotoxic; hit rate 3.4% among 400,000; AID 1347076; also: potency is read from the fitted curve at half-maximal effect; nearly all actives have a fitted effect of over 60% in size
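Drug-selected KB-V1 cells, grown in DMEM lacking phenol red with 10% FBS, receive compound titrations; after three days at 37 degrees C, surviving cell ATP is quantified by CellTiter-Glo luminescence and responses normalized and curve-fitted.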
PI4K2A block: blocks human PI4K2A kinase activity; hit rate 0.13% among 420,000; activity change, negative = inhibition, % at 76.9 µM; purified PI4K2A, ADP-Glo luminescence, 1 h; hits give low values; AID 1346378; Q9BTU6; in the data active = activity change below about -50%; inconclusive = mostly about -30% to -49%;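 also: -100% = wells without enzyme as full effect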
Target sequence (Q9BTU6 whole entry, looked up): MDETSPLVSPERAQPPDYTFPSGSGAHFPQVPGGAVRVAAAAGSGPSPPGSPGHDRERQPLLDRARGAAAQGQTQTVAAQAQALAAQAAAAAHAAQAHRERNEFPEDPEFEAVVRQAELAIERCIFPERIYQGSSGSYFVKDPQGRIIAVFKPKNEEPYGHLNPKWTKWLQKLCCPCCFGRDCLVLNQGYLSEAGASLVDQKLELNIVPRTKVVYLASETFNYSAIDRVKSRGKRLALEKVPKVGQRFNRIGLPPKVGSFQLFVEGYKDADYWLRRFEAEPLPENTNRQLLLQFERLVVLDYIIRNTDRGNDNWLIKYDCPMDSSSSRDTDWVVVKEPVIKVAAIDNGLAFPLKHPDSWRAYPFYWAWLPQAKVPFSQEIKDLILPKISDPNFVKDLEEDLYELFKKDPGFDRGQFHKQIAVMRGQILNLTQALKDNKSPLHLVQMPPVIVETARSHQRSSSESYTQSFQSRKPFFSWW
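ADP-Glo luminescence measured ADP generated by PI4K2A enzyme (4 ug/mL before mixing) with 1.2 mM PI substrate (pre-mix) and 300 microM ATP (pre-mix). Tris pH7.5 buffer with MgCl2, Triton X-100; 1 h reaction at ambient temperature.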
Nrf2 inh: Nrf2 pathway inhibition | Potency, µM (top dose mostly 46 µM), for inactives: top-dose activity change, negative = inhibition, most hits filed as inhibitors | AID 504444 | hit rate 2.1% among 360,000 | A549 ARE-Fluc reporter, luciferase luminescence, 18-24 h; also: potency is read from the fitted curve at half-maximal effect; nearly all actives have a fitted effect of over 60% in size
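Two sequential reads on A549 ARE_Fluc cells exposed to compound for 18-24 h: a CellTiter-Fluor fluorescence read for viability, then a luciferase luminescence read for Nrf2/ARE activity.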
* marks the source's active call; other numbers are inactive results; i = inactive; ? = inconclusive; / = no result shown; ! = a repeat was not active. Unless noted, calls follow the shape of the dose curve; as a rule, active = well fitted curve in the direction sought with a large enough effect; inconclusive = small, poorly fitted or top-dose-only effect, or another doubt; inactive = no such curve, though single readings can be large; an effect the other way counts as inactive or inconclusive. Unless noted, % is scaled to controls: 0 for no effect and ±100 for the full control effect.

SMILES	KB-3-1 cytotox	A549 viability	Giardia killer	KB-V1 cytotox	PI4K2A block	Nrf2 inh
Cc1ccc(CNC(=O)CCS(=O)(=O)c2cc3c(cc2Cl)NC(=O)CO3)cc1	i	-7.0%	6.9	i	-5.2	25.9µM*!
O=C(Cc1ccc(N2CCNC2=O)cc1)N1CCCC(Nc2ccc(F)c(F)c2)C1 (stereo not given)	7.31µM*	-11.7%	-20.6	i	-2.2	7.1%
CCOc1ccc(CN2CCN(S(=O)(=O)c3ccc(NC(C)=O)cc3)CC2)cc1	?	-5.0%	-6.5	?	-1.2	20.6µM*
Cc1cc(C(=O)CN2C(=O)NC3(CCCCC3C)C2=O)c(C)n1Cc1cccs1 (stereo not given)	i	-0.4%	-28.0	23.1µM*	4.6	?
CCOc1cc(C(=O)Nc2ccc3c4c(cccc24)C(=O)N3CC)cc(OCC)c1OCC	i	-3.3%	-2.6	9.2µM*	-1.1	?
COc1cc2c(cc1OC)C(COc1ccc(F)cc1)N(C(=O)c1cccc(F)c1)CC2 (stereo not given)	i	-11.1%	/	i	15.1	/
COc1ccc(-c2nc3scc(-c4ccccc4)n3n2)cc1	?	-13.4%	-9.4	18.4µM*	1.3	0.5%
COc1ccc(C(=O)c2cc([N+](=O)[O-])ccc2N2CCOCC2)cc1	1.84µM*	-16.1%	-0.7	0.517µM*	3.5	?
Cc1ccccc1NC1=NC2(CCCC2)N=C(N)N1	?	-2.5%	8.4	?	-0.3	-2.2%
CN(C)c1ccc(/C=C/c2nc3ccccc3c(=O)[nH]2)cc1	i	5.8%	-91.9*	i	-5.9	-15.4%
COc1ccccc1C(=O)Nc1ccc2c(c1)CCCN2C(=O)c1cccs1	?	5.5%	2.8	i	-13.7	-17.3%
N#Cc1cc2c(nc1SCC(=O)O)CCCCC2	i	11.6%	-0.3	i	-7.6	?
Cc1ccc2[nH]c3c(c2c1)CC/C(=C/c1ccccc1)C3=O	i	-4.1%	17.9	13µM*	4.6	25.2%
COc1ccc(Cc2nnc(N/N=C/c3ccc(O)cc3)[nH]c2=O)cc1OC	0.581µM*	5.3%	10.6	?	1.9	?
COC(=O)c1c(NC(=O)c2c(-c3ccccc3Cl)noc2C)sc2c1CCC2	i	-1.9%	11.0	?	-2.3	?
COc1ccc(Cn2nnnc2C(c2ccccn2)N2CCN(c3ccc(O)cc3)CC2)cc1 (stereo not given)	i	-0.5%	-4.6	i	/	-16.8%
CC(=O)CC[C@H]1CC[C@]2(CCCN(C(=O)C3CCCCC3)C2)O1	/	/	/	/	-3.4	/
CC(C)c1cc(C(=O)Nc2sc3c(c2C#N)CCC3)no1	?	-0.5%	-3.4	?	1.8	-11.7%
CC12CN3CC(C)(CN(C1)C3c1ccc3c(c1)OCO3)C2=O (stereo not given)	i	-3.4%	?	i	0.1	0.2%
C=C1CC2(OC1=O)c1ccccc1CCc1ccccc12	?	?	-10.5	i	26.8	16.4µM*
Cc1sc2nc(SCC(=O)c3ccc(O)c(O)c3)n(C)c(=O)c2c1C	/	/	/	/	-15.9	/
Cc1ccc(-c2nc(C3CCCN(S(=O)(=O)c4ccccc4)C3)no2)cc1 (stereo not given)	/	/	/	/	4.8	/
c1ccc(N=Nc2ccc(C3=NCCO3)cc2)cc1	i	/	/	i	-51.4*	/
CCc1ccc(CNC(=O)CCn2c(=O)c3cccn3c3ccc(F)cc32)cc1	/	9.2%	/	/	2.1	27.3%
N[C@H](C(=O)Nc1ccc(Cl)cc1C(=O)c1ccc[nH]1)c1ccccc1	/	/	/	/	-3.5	/
SMILES	KB-3-1 cytotox	A549 viability	Giardia killer	KB-V1 cytotox	PI4K2A block	Nrf2 inh
Cc1cccc(N2CCN(S(=O)(=O)c3ccc4c(c3)C(C(C)C)C(=O)N4)CC2)c1C (stereo not given)	?	-1.9%	/	?	3.3	13µM*
O=C(C[n+]1cccc(Br)c1)c1ccc(I)cc1	i	/	/	i	/	/
CO[C@@]12[C@@H]3N[C@@H]3CN1C1=C(C(=O)C(N)=C(C)C1=O)[C@@H]2COC(N)=O	?	?	-2.5	?	-8.1	10.3µM*
COc1ccc(-c2nnc(SCc3nnc(-c4ccccc4)o3)n2-c2ccccc2)cc1	i	0.0%	-8.9	?	3.1	?
O=C(NCCc1ccccc1)C(=O)c1c(-c2ccccc2)cc2ccccn12	i	1.5%	?	20.6µM*	3.5	7.3%
CCOC(=O)c1cnc(-n2nc(C)cc2C)nc1NC1CCCC1	i	?	13.3	5.17µM*	-2.6	?
CCC(=O)N(CCC(Cc1ccccc1)c1ccco1)Cc1ccco1 (stereo not given)	i	-17.7%	0.1	?	-1.5	16.4µM*
CCCCCCC(=O)n1ccc2ccc(-c3ccc4ccn(Cc5ccc(OC)cc5)c4c3)cc21	/	/	/	/	-1.9	/
O=[N+]([O-])c1cnc2ccccn12	i	5.4%	-81.7*	i	8.3	?
Nc1nc(N)c2sc3nc4c(cc3c2n1)CCC4	i	-4.7%	-26.1	20.6µM*	3.9	/
CC1=C(C(=O)OC2CCCC2)C(c2ccc(C)o2)C2=C(CC(c3cccs3)CC2=O)N1 (stereo not given)	i	-23.6%	1.1	20.6µM*	0.2	?
O=C(CSc1nnc(-c2cccnc2)n1Cc1ccco1)Nc1ccc(F)cc1Cl	/	/	/	/	-3.7	/
CN(C)S(=O)(=O)Oc1ccsc1C(=O)Nc1cccc(Cl)c1Cl	?	-11.6%	6.3	20.6µM*	2.5	6.9%
O=C(/C=C/c1ccccc1O)c1ccco1	?	4.8%	-3.9	?	-5.5	-18.7%
S=c1[nH]nc(-c2cccc(Cl)c2)n1/N=C/c1ccc(-c2ccccc2Br)o1	?	-9.9%	5.1	i	8.6	9.6%
COc1ccc(-c2noc(CSc3nnc(Cc4ccccc4)n3-c3cccc(C)c3)n2)cc1	i	?	/	i	0.0	23.1µM*
CCc1ccc(CN(C(=O)c2ccco2)C2CCS(=O)(=O)C2)cc1 (stereo not given)	i	-1.4%	7.4	?	2.9	-23.4%
O=C(CCS(=O)(=O)c1ccccc1)Nc1cc(Cl)ccc1F	/	/	/	/	0.4	/

High-throughput results: PubChem, National Center for Advancing Translational Sciences (NCATS)
